Screening data from PubChem BioAssay.
Hits are enriched below; roughly 19% of the tested compounds scored in any of these assays.
IL-1B inflam inh: blocks inflammasome-driven IL-1 beta release; 360,000 compounds, 4.7% hits; activity change, % at 57.5 µM; THP-1 LPS/ATP IL-1B secretion, AlphaLISA, 16 h; active compounds read low; AID 743279; in the data active = activity change below about -50%; inconclusive = mostly about -30% to -49%
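Secreted IL-1B measured by AlphaLISA bead assay after 16 h compound exposure of THP-1 cells; compounds (final up to 57.5 uM) added 1 h before LPS (250 ng/mL) and ATP (1.25 mM) stimulation; lower signal means less secretion.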
HT1080 IDH1KD tx: kills HT-1080 cells with IDH1 knockdown. HT-1080 IDH1 knockdown viability, ATP luminescence, 48 h. AID 686971. 360,000 compounds, 2% hits. Potency, µM (titrated, usually from 46.1 µM), for inactives: at the highest dose activity, negative = toxicity, most hits filed as cytotoxic;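 also: potency is read from the fitted curve at half-maximal effect; 0% = DMSO wells and -100% = cell-free medium wells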
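Luminescent ATP read-out (CellTiter-Glo, 10 min at room temperature) after 48 h compound exposure at 37 °C gave viability of IDH1-knockdown HT-1080 cells. Activity was normalised to DMSO and cell-free wells, then fitted as concentration-response curves.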
HT1080-NT tox: kills 2HG-producing HT-1080-NT fibrosarcoma cells. HT-1080-NT fibrosarcoma viability, CellTiter-Glo ATP luminescence, 48 h. Potency, µM (highest dose often 46.1 µM), for inactives: top-dose activity, negative = less viability, usual class: cytotoxic. 360,000 compounds, 1.6% hits. AID 686970;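 also: NT is the 2HG producing partner of a matched IDH1 knockdown line; potency is read from the fitted curve at half-maximal effect; 0% = DMSO-treated cells and -100% = media-only wells without cells; nearly all actives have a fitted effect of over 55% in size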
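HT-1080-NT fibrosarcoma cells (2HG-overproducing), 750 cells/well in RPMI with 5% FBS, dosed after 2 h and incubated 48 h at 37C. CellTiter-Glo luminescence normalized to DMSO and no-cell wells; concentration-response curves fitted and classed.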
DT40 TDP1 no CPT: qHTS for Inhibitors of human tyrosyl-DNA phosphodiesterase 1 (TDP1): qHTS in cells in absence of CPT | DT40 Tdp1-/- hTDP1 cells, no CPT, ATP luminescence, 48 h | Potency, µM (series often up to 46.2 µM), for the others: at the top dose activity change, negative = growth inhibition, most hits filed as inhibitors | 420,000 compounds, 15% hits | AID 686978, 2013; also: potency is read from the fitted curve at half-maximal effect; nearly all actives have a fitted effect of over 55% in size
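Chicken DT40 Tdp1-/- cells complemented with human TDP1, screened without camptothecin (DMSO vehicle only), 400 cells/well. Compounds pin-transferred, cells incubated at 37 °C for at least 48 hr. Growth read as ATP-dependent luminescence (CellTiter-Glo, 30 min at RT).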
TDP1 cell CPT: growth inhibition of DT40 Tdp1-/-;hTDP1 cells with camptothecin (screen for TDP1 inhibitors). 420,000 compounds, 12% hits. AID 686979. Potency, µM (titrated, usually from 46.2 µM), inactives show at the top dose activity change, negative = growth inhibition, actives largely listed as inhibitors. chicken DT40 Tdp1-/-;hTDP1 cells + 20 nM CPT, ATP luminescence, 48 h; also: potency is read from the fitted curve at half-maximal effect; nearly all actives have a fitted effect of over 55% in size
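Chicken DT40 Tdp1-/- cells stably complemented with human TDP1 were seeded at 400 cells/well in medium containing 20 nM camptothecin, exposed to pin-transferred compounds, and grown at 37 °C for at least 48 hr. Viability was read as ATP luminescence.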
Numbers without * were called inactive. Unless noted, calls follow the shape of the dose curve; as a rule, active = well fitted curve in the direction sought with a large enough effect; inconclusive = small, poorly fitted or top-dose-only effect, or another doubt; inactive = no such curve, though single readings can be large; an effect the other way counts as inactive or inconclusive. Unless noted, % is scaled to controls: 0 for no effect and ±100 for the full control effect.

Screening CC(C)Nc1ccc(-c2nc(-c3ccccn3)no2)cc1[N+](=O)[O-] returned DT40 TDP1 no CPT -1% and TDP1 cell CPT -4%.
`Cc1ccc(C2=NCCn3nc4cc([N+](=O)[O-])ccc4c32)cc1` gave IL-1B inflam inh 9, HT1080 IDH1KD tx -2%, HT1080-NT tox -4%, DT40 TDP1 no CPT inconclusive and TDP1 cell CPT inconclusive.
`O=C(/C=C/c1cccc(Br)c1)NCc1ccncc1` gave IL-1B inflam inh -17, HT1080 IDH1KD tx -14%, HT1080-NT tox -6%, DT40 TDP1 no CPT 1% and TDP1 cell CPT -4%.
`CC1=C(CC/C(C)=N/NC(N)=S)C(C)(C)CCC1` gave IL-1B inflam inh -3, HT1080 IDH1KD tx 8.9µM*, HT1080-NT tox 6.3µM*, DT40 TDP1 no CPT 3.2µM* and TDP1 cell CPT 4µM*.
Screening O=C(CN1CCCCC1)NNc1nc(-c2ccccc2)c2cc(Br)ccc2n1 returned IL-1B inflam inh -6, HT1080 IDH1KD tx 2%, HT1080-NT tox -5%, DT40 TDP1 no CPT -8% and TDP1 cell CPT -6%.
Screening Oc1ccc(-c2nc(-c3ccc(O)c(O)c3)cs2)cc1 returned IL-1B inflam inh 0, HT1080 IDH1KD tx inconclusive, HT1080-NT tox inconclusive, DT40 TDP1 no CPT 8.2µM* and TDP1 cell CPT 8.2µM*.
`CC1c2cc3c(cc2CCN1C(=O)c1ccc(Br)cc1)OCCCO3` (stereo not given) gave IL-1B inflam inh -7, HT1080 IDH1KD tx inconclusive, HT1080-NT tox inconclusive, DT40 TDP1 no CPT 7.3µM* and TDP1 cell CPT 16µM*.
O=C(C1=C[C@@H](C2CC2)C[C@@H](OCc2ccc(CO)cc2)O1)N1CCN(Cc2ccc3c(c2)OCO3)CC1 was read as IL-1B inflam inh -28, HT1080 IDH1KD tx -9%, HT1080-NT tox 2%, DT40 TDP1 no CPT 21µM* and TDP1 cell CPT inconclusive.
`CCN(CC)CCOC(=O)c1ccc(NC(=O)CCn2c(=O)oc3ccccc32)cc1` gave DT40 TDP1 no CPT -19% and TDP1 cell CPT 0%.
For COCc1cc(C)nc(OCC(=O)N/N=C/c2ccc(-c3cc([N+](=O)[O-])ccc3Cl)o2)c1C#N the results were IL-1B inflam inh 1, HT1080 IDH1KD tx 4%, HT1080-NT tox 27%, DT40 TDP1 no CPT inconclusive and TDP1 cell CPT -10%.
For CN(CCCC(=O)Nc1ccncc1)S(=O)(=O)c1ccc(Cl)cc1 the results were IL-1B inflam inh -12, HT1080 IDH1KD tx -2%, HT1080-NT tox -2%, DT40 TDP1 no CPT 23µM* and TDP1 cell CPT 16µM*.
Screening CC(=O)Nc1ccc(Nc2ccc3c4c(cc(=O)n3C)-c3ccccc3C(=O)c24)cc1 returned IL-1B inflam inh inconclusive, HT1080 IDH1KD tx -2%, HT1080-NT tox 1%, DT40 TDP1 no CPT 6.5µM* and TDP1 cell CPT -25%.
`CC1CCCN(CCOc2ccc(Br)cc2)C1` (stereo not given) gave IL-1B inflam inh -15, HT1080 IDH1KD tx 16%, HT1080-NT tox 15%, DT40 TDP1 no CPT -20% and TDP1 cell CPT 3%.
COC(=O)c1ccc2nc(-c3cccc(Cl)c3)c(CC3CCCCC3)n2c1 was read as IL-1B inflam inh 70, HT1080 IDH1KD tx 10%, HT1080-NT tox 14%, DT40 TDP1 no CPT -17% and TDP1 cell CPT 5%.
`CNc1ccccc1C(=O)OC(C)C(=O)Nc1ccc(Cl)cn1` (stereo not given) gave IL-1B inflam inh -75*, HT1080 IDH1KD tx 4%, HT1080-NT tox 0%, DT40 TDP1 no CPT inconclusive and TDP1 cell CPT inconclusive.
Screening O=[N+]([O-])c1cccc(C=NNc2ccccc2)c1 returned IL-1B inflam inh -65*, HT1080 IDH1KD tx inconclusive, HT1080-NT tox -20%, DT40 TDP1 no CPT inconclusive and TDP1 cell CPT -1%.
Screening O=c1nc(/C=C/c2cc([N+](=O)[O-])ccc2Cl)cc(C(F)(F)F)[nH]1 returned IL-1B inflam inh -94*, HT1080 IDH1KD tx 8%, HT1080-NT tox 4%, DT40 TDP1 no CPT 23µM* and TDP1 cell CPT inconclusive.
